# Test results: PubChem BioAssay AID618 (Sanford-Burnham Center for Chemical Genomics, 2007)
# Screen size: about 87,000 compounds; about 540 (0.62%) were called active. The rule behind the calls is not given here. For the sample, actives were picked, then their nearest neighbours and some compounds at random. Measured potencies and affinities stand elsewhere.
# Test: MT1-MMP gene expression reporter suppression – cell-based, luciferase reporter, luminescence (AID 618);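 note: actives suppress MT1-MMP promoter-driven transcription so potencies describe inhibitors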
# Conditions: MT1-MMP promoter luciferase reporter cells
row,Compound,outcome
1,CN(C)CCCN1c2ccccc2Sc2ccccc21,inactive
2,CSc1ccccc1C(=O)Nc1nccs1,inactive
3,CCOc1ccccc1NC(=O)CN(c1ccc(OC)cc1)S(=O)(=O)c1c(C)noc1C,inactive
4,CCOC(=O)c1[nH]c(C)c(C(=O)NCCCOC(C)C)c1C,inactive
5,Nc1nonc1/C(=N/O)N1CCN(CCO)CC1,inactive
6,COc1ccc2c(c1)CC/C(=C\Nc1ccc3c(c1)OCO3)C2=O,inactive
7,COC(=O)c1[nH]c2c(c1C)C(=O)CC(c1cccs1)C2 (stereo unspecified),inactive
8,CCOc1ccccc1OCC(=O)OCC(=O)Nc1ncc(Cl)cc1Cl,inactive
9,Nc1ccc2oc(-c3cccc(Br)c3)nc2c1,inactive
10,COc1ccc(OCc2cccc(C(=O)Nc3cc(C)on3)c2)cc1,inactive
11,CCOCc1nnc(NC(=O)CCc2ccccc2)s1,inactive
12,CC(=O)Nc1ccc2nc(-c3ccccn3)[nH]c2c1,inactive
13,CCOC(=O)N1CCN(c2nc(-c3ccc(OC)cc3)no2)CC1,inactive
14,COc1cc(C2c3c(oc4cc(C)c(C)cc4c3=O)C(=O)N2c2cc(C)ccn2)ccc1O (stereo unspecified),inactive
15,CCOC(=O)c1cnc(SCC(=O)c2ccc(C)cc2)nc1N,inactive
16,COC(=O)[C@@H]1C[C@@H]2CC[C@@H](O)C[C@@H]2N1Cc1ccc(Cl)cc1,inactive
17,COc1ccc(NC(=O)C(CC(C)C)NC(=O)c2ccccc2C)cn1 (stereo unspecified),inactive
18,O=C(CN1C(=O)C2C3C=CC(C3)C2C1=O)Nc1nc2ccccc2[nH]1 (stereo unspecified),inactive
19,COc1ccccc1C(=O)Nc1ccc2c(c1)nc1n2CCSC1,inactive
20,COc1ccc(C2=NOC(C(=O)NCc3cccs3)C2)cc1OC (stereo unspecified),active
21,CCC(=O)Nc1ccc2c(c1)C(=O)N(C1CCCCC1)C2=O,inactive

row,Compound,outcome
1,Cc1[nH]nc2c1C(c1ccc(Cl)cc1)C(C#N)=C(N)O2 (stereo unspecified),inactive
2,CN(C)CCCN1c2ccccc2Sc2ccc(C(F)(F)F)cc21,inactive
3,COc1ccc(C(=O)NCCC2=CCCCC2)cc1OC,inactive
4,CC(=O)Nc1ccc(SCC(=O)c2cc(C)n(C)c2C)cc1,inactive
5,COC(=O)c1ccccc1NC(=O)c1ccc(-c2cccc(Cl)c2)o1,inactive
6,COc1ccccc1NC(=O)C1C2CCCCC21 (stereo unspecified),inactive
7,Cc1ccc(N/C=C/C(=O)c2ccc(C)cc2)cc1,inactive
8,CC(C)OCCCNc1ncnc2c1cnn2-c1ccccc1,active
9,COc1ccc(NS(=O)(=O)Cc2ccccc2Cl)cn1,inactive
10,Cc1ccnc(SCC(=O)N2CCN(c3ccccc3)CC2)n1,inactive
11,Cc1cc(C)c(S(=O)(=O)N2CCCCC2)c(C)c1-n1ncnn1,inactive
12,O=C(NCCCN1CCCC1=O)c1cc(=O)c2ccccc2o1,inactive
13,CCCCOC(=O)C(C)Nc1n[nH]c(=S)[nH]c1=O (stereo unspecified),inactive
14,Cc1nnc(Sc2nc(Sc3nnc(C)s3)nc(N3CCN(C)CC3)n2)s1,active
15,CN(C)c1ccc(/C=N/n2ncc3ccccc32)cc1,active
16,CNc1nc(-c2ccccn2)nnc1-c1ccccc1,inactive
17,c1ccc(-c2noc(-c3ccc4c(c3)OCO4)n2)nc1,active
18,COc1ccc(NC(=O)CCn2nnc(-c3ccc(C)cc3)n2)cc1OC,inactive
19,O=C1CCC(C(=O)OCc2c(Cl)cccc2Cl)N1 (stereo unspecified),inactive
20,COc1ccc(S(=O)(=O)Cc2ccc(C(=O)N3CCN(c4ncccn4)CC3)o2)cc1,inactive
21,CN(C)CC(=O)c1c[nH]c2ccccc12,inactive

row,Compound,outcome
1,CCOC(=O)c1ccc2nc(NC(=O)c3cccs3)sc2c1,inactive
2,CCOC(=O)c1[nH]c2c(c1C)C(=O)CC(c1ccco1)C2 (stereo unspecified),active
3,Cc1cc(=O)[nH]c(-n2nc(C)cc2C)n1,inactive
4,Nc1cccc(-c2nc3ccc(N)cc3s2)c1,active
5,c1ccc(-c2nc(-c3ccncc3)no2)cc1,inactive
6,CCc1ccc2oc(-c3cc(N)ccc3Cl)nc2c1,inactive
7,CC(C)OC(=O)CSc1nnc(-c2cccnc2)n1Cc1ccccc1,inactive
8,Nc1nc(-c2nc3ccccc3[nH]2)cs1,inactive
9,CCOc1ccc(OCc2cccc(C(=O)N3CCOCC3)c2)cc1,active
10,COc1ccc(CNC(=O)[C@H](C)[C@H]2C[C@]2(C)[C@H](NC(=O)OCc2ccccc2)c2ccccc2)cc1OC,inactive
11,CCNc1nnc(-c2ccc(C)cc2)o1,inactive
12,Cc1cc(=O)oc2cc(OCC(=O)Nc3nnc(C(C)C)s3)ccc12,inactive
13,CCn1cc(Br)c(C(=O)Nc2cccc(SC)c2)n1,inactive
14,COc1ccc(NS(=O)(=O)c2cc(C)ccc2NC(=O)c2cc(C)oc2C)cc1,active
15,Cc1sc2ncnc(Oc3ccc(-n4ccnc4)cc3)c2c1C,inactive
16,O=C(Nc1nnc(-c2ccc(Cl)s2)o1)C1CCCCC1,inactive
17,COC(=O)[C@@H]1C[C@@]2(O)[C@H](O)[C@H](O)[C@H](O)C[C@H]2N1Cc1c(F)cccc1Cl,inactive
18,C=CCOC(=O)c1[nH]c2c(c1C)C(=O)CC(c1ccco1)C2 (stereo unspecified),active
19,CC1(C)CC(=O)C2=C(C1)Nc1ccccc1NC2c1cccnc1 (stereo unspecified),inactive
